GALK inhibitor: inhibitors of human galactokinase; P51570; Purified GALK, Kinase-Glo residual ATP luminescence; Potency, µM (doses to about 57.5 µM), inactives show at the top dose activity change, negative = inhibition, hits mostly inhibitors; actives 0.007% (n = 270,000); AID 1868; also: potency is read from the fitted curve at half-maximal effect; % is scaled to controls: 0 for no effect and ±100 for the full control effect
Target sequence (P51570 whole entry, looked up): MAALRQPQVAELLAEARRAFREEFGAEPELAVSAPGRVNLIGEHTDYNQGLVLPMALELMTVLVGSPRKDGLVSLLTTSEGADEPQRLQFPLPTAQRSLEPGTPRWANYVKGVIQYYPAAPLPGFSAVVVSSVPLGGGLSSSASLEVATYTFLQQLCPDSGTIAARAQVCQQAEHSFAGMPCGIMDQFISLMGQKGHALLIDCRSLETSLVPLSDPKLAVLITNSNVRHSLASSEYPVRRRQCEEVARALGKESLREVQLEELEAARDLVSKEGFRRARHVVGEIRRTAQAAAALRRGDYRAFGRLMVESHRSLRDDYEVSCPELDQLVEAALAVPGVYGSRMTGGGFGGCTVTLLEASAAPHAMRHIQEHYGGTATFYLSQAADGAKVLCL
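Luminescence from leftover ATP (Ultra-Glo luciferase/luciferin) served as read-out after a 1 h room-temperature reaction of 5 nM GALK with 35 uM ATP and 100 uM galactose.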
USP2a inh: blocks human ubiquitin-specific protease USP2a | O75604 | USP2 core, Ub-CHOP2 coupled fluorogenic reporter, 485/531 | Potency, µM (highest dose often 38.3 µM), for the others: at the top dose activity change, negative = inhibition, usual class: inhibitors | actives 0.01% (n = 330,000);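 also: potency is read from the fitted curve at half-maximal effect; plate controls were DMSO wells for no effect and full inhibition by NEM control for full effect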
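USP2 core (10nM final) preincubated 30min RT with compound in 20mM Tris-HCl pH 8.0, 2mM CaCl2, 2mM beta-mercaptoethanol, 0.05% CHAPS; 25nM Ub-CHOP2 plus 25nM reporter substrate added, fluorescence (Ex485/Em531) read after 60min.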
Eya2 inh: Eya2 (human) phosphatase inhibition. recombinant Eya2, OMFP fluorescence dephosphorylation (OMFP is methylfluorescein phosphate). actives 0.006% (n = 330,000). Potency, µM (doses to about 76.9 µM), for inactives: at the highest dose activity, negative = inhibition, usual class: inhibitors; also: potency is read from the fitted curve at half-maximal effect; % is scaled to controls: 0 for no effect and ±100 for the full control effect
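Eya2 protein (added as 0.2 uM solution) was preincubated with compound for 10 min at ambient temperature in 50 mM HEPES pH 7.5, 50 mM NaCl, 5 uM MgCl2, 0.05% BSA, 1 mM DTT. OMFP (added at 50 uM) then reacted 10 min; fluorescence read at 485/525 nm.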
D1 potentiator: enhances dopamine response at the human D1 receptor. HEK293 TREx D1 cells, calcium flux, dopamine EC20 potentiation. actives 0.036% (n = 360,000). potentiation, % at 10 µM. P21728; in the data active = potentiation above about 30%; also: 0% is about no effect
D1 ag: activates the human D1 dopamine receptor; P21728; HEK293 T-REx D1 cells, calcium flux, agonist mode; activation, % at 2 µM; actives 1% (n = 360,000); in the data active = activation above about 30%; also: 0% is about no effect
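Tetracycline-induced HEK293 TREx D1 cells, force-coupled to calcium signalling, were dye-loaded with a no-wash calcium kit. Compound was pin-added after a 10 s baseline. Fluorescence was read kinetically at 1 cycle/s for 180 s, with calcium rises flagged as agonism.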
D1 antagonist: antagonists of human D1 dopamine receptor | activity change, negative = inhibition, % at 10 µM | actives 3.2% (n = 360,000) | P21728 | HEK293 TREx D1 cells, calcium flux, dopamine EC80; hits give low values | AID 504652; in the data active = activity change below about -30%; also: % is scaled to controls: 0 for no effect and ±100 for the full control effect
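Tetracycline-induced HEK293 Trex D1 cells, force-coupled to calcium, dye-loaded; compounds added and read 180 s, then EC80 dopamine added and calcium flux tracked kinetically another 180 s.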
* = called active by the depositor; ? = inconclusive; . = no result shown. This is a sample that favours compounds with a hit; in the whole collection about 3.9% have one here. Unless noted, calls follow the shape of the dose curve; as a rule, active = well fitted inhibition curve with a large enough effect; inconclusive = small, poorly fitted or top-dose-only effect, or effect the other way; inactive = flat fitted curve, though single readings scatter.

SMILES	GALK inhibitor	USP2a inh	Eya2 inh	D1 potentiator	D1 ag	D1 antagonist
CC(=O)O[C@H]1CC[C@@]2(C)C(=CC(=O)C3C2CC[C@@]2(C)C3C[C@H](OC(C)=O)[C@@H]2OC(C)=O)C1 (some centres not stated)	.	1%	-6%	.	.	.
CN1CCC(N(C)c2nc(-c3ccc([N+](=O)[O-])cc3)nc3ccccc23)CC1	0%	0%	-11%	-3	37*	-7
Cc1ccc(-n2c(/C=C/c3cc(Br)cs3)nc3ccccc3c2=O)cc1	.	.	.	0	-1	2
CNC(=O)c1cccn(Cc2ccc(C(F)(F)F)cc2)c1=O	0%	4%	3%	-3	6	1
CC(Cc1ccccc1Sc1ccccc1O)N(C)C (configuration not stated)	1%	0%	-16%	0	40*	-38*
Nc1c2c(nc3sc4c(c13)CCCCC4)CCCC2	.	0%	-17%	-12	20	-42*
CN1/C(=C\C=C2C(=O)NC(=S)NC2=O)C(C)(C)c2ccccc21	5%	?	?	5	484*	-1
Cc1cccc(-n2c(/C=C/c3cn(C)c4ccccc34)nc3ccccc3c2=O)c1	.	.	.	-1	1	-1
CCN(CC)c1ccc(N=Cc2c(O)n(-c3ccc(Cl)cc3)c(=O)[nH]c2=O)cc1	0%	0%	13%	-6	6	-38*
CC1=NN(c2ccccc2)C(=O)C1/C=C1\C(=O)NC(=O)N(c2cc(C)cc(C)c2)C1=O (configuration not stated)	-4%	3%	4%	6	1	6
CCc1ccc(OCC(=O)N2CCN(CCc3ccncc3)CC2)cc1	.	.	.	0	10	-9
Cc1nnc(NC(=O)c2cccn(Cc3cccc([N+](=O)[O-])c3)c2=O)s1	.	.	.	1	-1	.
Cc1oc2cc3oc(=O)c(CCC(=O)N4CCCCC4)c(C)c3cc2c1C	.	.	.	-2	10	-22
Cn1c(O)c(C=Nc2ccc(Br)cc2)c(=O)n(C)c1=O	-5%	3%	10%	-15	1	-10
Nc1cc(N2CCNCC2)c([N+](=O)[O-])cc1Cl	2%	-1%	0%	-15	3	-42*
CN1CCC(c2c[nH]c3ccccc23)C1 (configuration not stated)	2%	12%	2%	-5	6	-32*
CSc1nnc([C@@H](N)Cc2ccccc2)o1	0%	3%	-10%	1	1	11
CCCCCCOc1ccc(CN2CCN(C)CC2)cc1	0%	2%	1%	-10	31*	-18
C=C(C)CN1CC[C@]23c4c5ccc(O)c4O[C@H]2c2[nH]c4ccccc4c2C[C@@]3(O)C1C5	4%	0%	-1%	-4	-1	-80*
O=C(COc1ccccc1Cl)N1CCN(CCc2ccccn2)CC1	.	.	.	0	13	5
CC12NC(Cc3ccccc31)c1ccccc12 (configuration not stated)	.	.	6%	.	.	.
COc1cc(/C=C/c2nc3ccccc3c(=O)n2-c2cccc(O)c2)ccc1O	.	8%	-14%	-10	19	-28
O=C(OCC(=O)c1ccc([N+](=O)[O-])cc1)/C(=C/c1ccc(Cl)cc1)NC(=O)c1ccccc1	0%	-1%	2%	2	3	-34*
COc1ccc(CN2CCCC(C(=O)c3ccc(Cl)cc3)C2)c(OC)c1 (configuration not stated)	5%	-1%	4%	-1	11	-35*
CCc1ccc(CNCCc2ccc(F)cc2)cc1	2%	3%	-5%	-7	62*	-11
SMILES	GALK inhibitor	USP2a inh	Eya2 inh	D1 potentiator	D1 ag	D1 antagonist
COc1ccc(OCC(=O)N2CCN(Cc3cccc(OC)c3OC)CC2)cc1	.	.	.	-1	1	-14
COC(=O)C1=C(c2ccc(F)cc2F)C[C@@H]2CC[C@H]1N2C(=O)N1CCC(O)(c2ccc(Cl)cc2)CC1	.	1%	4%	-3	5	-46*
C#CCN(C)[C@H](C)Cc1ccccc1	5%	6%	17%	0	3	11
CN1CCc2cccc(Cl)c2CC1	.	0%	0%	-7	0	-64*
CCOc1ccc(N2C(=O)NC(=O)/C(=C\c3ccccc3[N+](=O)[O-])C2=O)cc1	1%	-1%	2%	5	1	-46*
NCCc1c[nH]c2ccc(F)cc12	2%	1%	7%	-3	1	-30*
O=c1c2ccccc2nc(/C=C\c2ccccc2F)n1-c1ccc(O)cc1	.	.	.	-1	-2	-6
Nc1c(C(=O)Nc2ccc(Br)cc2F)sc2nc3c(cc12)N1CCC3CC1	.	.	.	-5	1	-32*
NCC(O)c1cc(O)c(O)cc1F (configuration not stated)	.	0%	4%	-6	37*	-85*
Cc1cc(C)cc(-n2c(O)c(C=Nc3ccc(N4CCOCC4)cc3)c(=O)[nH]c2=S)c1	1%	1%	11%	0	35*	-4
CCc1ccccc1N1C(=O)/C(=C/c2ccc(N3CCN(C)CC3)o2)C(=O)NC1=S	5%	?	11%	-4	71*	2
BrCC1C[n+]2c(SCc3ccccc3)nc3sc4c(c3c2O1)CCCC4 (configuration not stated)	1%	2%	-12%	6	4	6
N#Cc1cccc(NC(=O)c2sc3nc4c(cc3c2N)N2CCC4CC2)c1	.	.	.	-1	0	-10
CCN(CC)c1ccc(N=Cc2c(O)n(-c3ccc(OC)cc3)c(=O)[nH]c2=O)cc1	4%	-1%	-4%	3	25	-17
c1cc(C2N3CCCN2CC3)ccn1 (configuration not stated)	4%	5%	4%	9	3	-44*
COc1cc2c(cc1O)[C@@H]1Cc3ccc(OC)c(O)c3CN1CC2	.	-2%	0%	-7	-1	-90*
CC(C(=O)c1ccc2ccccc2c1)N1CCCCC1 (configuration not stated)	14%	2%	-8%	-2	1	-2
Fc1ccc(CCNCc2ccc(Cl)c(Cl)c2)cc1	.	1%	-4%	-2	10	-15
Cc1ccccc1-n1c(O)c(/C=C/C=Nc2ccccc2)c(=O)[nH]c1=O	-1%	?	35%	5	41*	-10
Cc1ccc(CN2C3CCCC2CC(NC(=S)NCc2ccccc2)C3)cc1 (configuration not stated)	2%	-2%	?	2	34*	-75*

Screening data as filed in PubChem BioAssay.
